Source: the supplement of paper PMC6555819

Each sequence was assayed on VDR:RXRa (NR concentration 270 nM, RXRa partner concentration 90 nM) (assay: PBM binding z-score (relative to random genomic background probes); higher = stronger binding; sequences stand for … in GC…GCGATTGACAGCGTAGAATGAAGG).
Protocol: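 Protein-binding microarray (Agilent 4x180K custom design, double-stranded 60-nt probes: 5' GC cap, 34-nt variable region, 24-nt constant primer region; full probe sequence given). Purified or IVT nuclear receptor:RXRα heterodimers (3:1 NR:RXRα, mostly 270:90 nM) or homodimers were incubated for 1 h in PBS with 2% milk and no ligand, then detected with Alexa488 antibodies. Fluorescence from o1-orientation probes (~5 replicates averaged) was converted to z-scores against 500 random hg19 background probes. Variable regions are seed direct-repeat (DR0–DR5) sites, all their single-nucleotide variants and half-site ablations.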
For TTACCAAGGTGAGCTGAGGTTGTTGATCCAACTC, the PBM binding z-score was 0.678. In the case of TCTCGGAGGGCACGAAGGTCAGAGCTTTCCAGAG, the PBM binding z-score is reported as 5.15. GGCACGAGGGCATTCGAGTTGATAGCATGGCGAT was tested, and the PBM binding z-score was 3.54. CGTCCAAGGTCAGCAGGTCAGTGTAAGCGACGTG showed a PBM binding z-score of 4.14. CTACCAAGGTGAACAACGTCGTTGATTACTATTC was tested, and the PBM binding z-score was 0.38. GTACCAAGGTGAAGAGGTCGTTGATGAGTAGGCG gave a PBM binding z-score of 2.71. For TTACCAGGGTGAAGGTCGTTGATCCCTCTGTAGA, the PBM binding z-score was 1.65. Work on ATCGAAAGGTCGTGGGGTGAGTATACAGAAAGGC yielded a PBM binding z-score of 4.83. Work on CCTACTGGGACAAAAAGGTCATTGATGCCGATAA yielded a PBM binding z-score of 4.78. ACTAGTTGGTCAGCTGAGGTCAGACACAATTCGG was tested, and the PBM binding z-score was 3.07. For CCGTACGGGTCACTGACAGGTTATAGCATTTGGA, the PBM binding z-score was 3.72. With CGAACTAGGTCAGATCAGGACAGTGAAGGATGAT the PBM binding z-score was 1.12. CCATACAGGTGAAAGGTAACTCAGTCTGGTACGC was tested, and the PBM binding z-score was 0.988. With TCATATAGGTAATACAGGAGAAAGTCGGCATCTA the PBM binding z-score was 0.996. With TAGCCTAGGTCATGGGCCCGTATACCACGCGAAC the PBM binding z-score was 2.07. Work on ACTATTAGTTAAGACGAGGGCAACCGATAGGTTG yielded a PBM binding z-score of 0.464. With GCTAGTTGGACAGTAAAAGGTCACACACCGGTCG the PBM binding z-score was 3.84. With CGTCCAAGGTCAAGGTCATTGAAAGAGACTCGAA the PBM binding z-score was 5.37. With CCTGCTAGGTCAATGGTCAGCTACAGCAGCTCGC the PBM binding z-score was 0.991. Work on ACAGACAGGAGATGAAGGTAACTCAGGCTATCAT yielded a PBM binding z-score of 0.143. With ACAGACAGGTGAGTGGAGGTAACTCAGCTGGACG the PBM binding z-score was -0.0789. GGAACGAGGGCATTCGAGTTGATGGCATGGCGAT was tested, and the PBM binding z-score was 3.36. With TCGAGTAGGTTAGTGGCATTCAGAATGGCGTCGA the PBM binding z-score was -0.261. In the case of CCTCGGAGGACAACAGGAGGCCAGAGCTGCCAGA, the PBM binding z-score is reported as -0.504. With CGTCAAAGTTCAGCTAAGGTAACGTAAAGCACGC the PBM binding z-score was 3.33. Work on GCGACTGGGGCATCAGCAGGTTCCCATAACTTAA yielded a PBM binding z-score of -0.515. For TCCAGCAGGCCAGAGGGTCACTCAAGAGGTACGG, the PBM binding z-score was 1.34. Sequence CTCGAAAGGTCGGTTGAGGTGAGTGTACGGATAA has a PBM binding z-score of 2.42. Sequence CCTAGCACGCCAGGGTCACTCAAGCATTTCGCTT has a PBM binding z-score of 2.56. With CGAACTAGGTCAATGACAGTGAATCTCCGCACGC the PBM binding z-score was 1.15. CGACAAAGTTCAACTAAGGTAACGTAAAGCACGC gave a PBM binding z-score of 4.67. CAAACTAGGTCTAAGGTCAAAGTCGAGCCAACCA showed a PBM binding z-score of 4.26. In the case of CGAACGAGGGCATGAGTTGTTAGCAAATGCCGAT, the PBM binding z-score is reported as 0.896. AGTCAAAGTTCCCTAGGTAACGTAAGATTCAGCT gave a PBM binding z-score of -0.251. For GTAACGAGGGCATTCGAGTTGATAGCATGGCGAT, the PBM binding z-score was 3.62. Work on TGTCAAAGTTCAAAGGTATCGTAAGTATCCACAC yielded a PBM binding z-score of 4.75. CCTTACGGGTCACTCCAGGGTATAGCATCGGAGT gave a PBM binding z-score of 3.25. For CCTAGTTGGTCATGAGGTCACACACCGGATATGA, the PBM binding z-score was 4.97. AGAATGAGGTTATGAAGATCAGGGAATTGCGGTC was tested, and the PBM binding z-score was 1.44. With GCAGGCAGGTGAAACGCAGGTAACTCAGGGTGGC the PBM binding z-score was 0.85.
